Records with an inconclusive call do not appear. Activity calls are given as the source filed them. Calls follow the shape of the dose curve; as a rule, active = well fitted curve in the direction sought with a large enough effect; inconclusive = small, poorly fitted or top-dose-only effect, or another doubt; inactive = no such curve, though single readings can be large; an effect the other way counts as inactive or inconclusive.
Columns and labels:
CRL-7250 = normal cell line; assay: Cytotoxic Profiling of Annotated Libraries Using Quantitative High-Throughput Screening (AID 1296008); settings: Five cell lines viability, CellTiter-Glo ATP luminescence, 48-72 h; max response: stronger effect = lower value; also: nearly all actives have a fitted effect of over 60% in size; as to max response: % is scaled to controls: 0 for no effect and ±100 for the full control effect
Outline: (§1)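 Cytotoxicity was measured as CellTiter-Glo ATP luminescence, read after 10 min at room temperature. Compound treatment of the cells lasted 48 or 72 hr at 37 degrees Celsius in a qHTS format.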

HEK293 = assay: as above; settings: Five cell lines viability, CellTiter-Glo ATP luminescence, 48-72 h; max response: stronger effect = lower value
Outline: as §1

HaCat [1] = assay: as above; settings: Five cell lines viability, CellTiter-Glo ATP luminescence, 48-72 h; max response: stronger effect = lower value
Outline: as §1

KB-3-1 = assay: as above; settings: Five cell lines viability, CellTiter-Glo ATP luminescence, 48-72 h; max response: stronger effect = lower value
Outline: as §1

NIH3T3 [2] = assay: as above; settings: Five cell lines viability, CellTiter-Glo ATP luminescence, 48-72 h; max response: stronger effect = lower value
Outline: as §1

HACAT [3] = assay: qHTS assay to identify novel small-molecules to repurpose for Merkel cell carcinoma treatment (AID 1296009); settings: MCC and control cell lines, CellTiter-Glo viability, 72 h; at 44.8 µM (top of the series) unless noted; also: nearly all actives have a fitted effect of over 60% in size
Outline: (§2)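 72 hr, 37 degree celsius; NPC 8-pt / MIPE 11-pt dose response; compound pinned in DMSO; CellTiter-Glo, 10 min RT, luminescence; normalized to no-cell and DMSO controls.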

NIH3T3 [4] = assay: as above; settings: MCC and control cell lines, CellTiter-Glo viability, 72 h; at 44.8 µM (top of the series) unless noted
Outline: as §2

C33A = assay: Primary qHTS to identify gynecologic anti-cancer compounds using libraries of approved drugs and bioactive compounds (AID 1345084); settings: Gynecologic cancer cell panel viability, ATPlite luminescence, 48 h; series mostly up to 57.5 µM; also: % is scaled to controls: 0 for no effect and ±100 for the full control effect; nearly all actives have a fitted effect of over 55% in size
Outline: (§3)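 ATP-based viability (ATPlite), 1,000 cells/well, 16 h pre-incubation, 48 h compound at 37 C, 5% CO2, 15 min RT before read.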

CAOV3 = assay: as above; settings: Gynecologic cancer cell panel viability, ATPlite luminescence, 48 h; series mostly up to 57.5 µM
Outline: as §3

CASKI = assay: as above; settings: Gynecologic cancer cell panel viability, ATPlite luminescence, 48 h; series mostly up to 57.5 µM
Outline: as §3

Es-2 = assay: as above; settings: Gynecologic cancer cell panel viability, ATPlite luminescence, 48 h; series mostly up to 57.5 µM
Outline: as §3

HeLa = assay: as above; settings: Gynecologic cancer cell panel viability, ATPlite luminescence, 48 h; series mostly up to 57.5 µM
Outline: as §3

Hek293T = assay: as above; settings: Gynecologic cancer cell panel viability, ATPlite luminescence, 48 h, control line for the selectivity index; series mostly up to 57.5 µM
Outline: as §3

JEG-3 = assay: as above; settings: Gynecologic cancer cell panel viability, ATPlite luminescence, 48 h; series mostly up to 57.5 µM
Outline: as §3

OV90 = assay: as above; settings: Gynecologic cancer cell panel viability, ATPlite luminescence, 48 h; series mostly up to 57.5 µM
Outline: as §3

NC1(c2ccc(NC(=O)c3ccnc(-c4cc(C(=O)O)ccn4)c3)cc2)CC1
inactive: outcome (CRL-7250) | max response (HEK293) -8.28% | outcome (HaCat [1]) | outcome (KB-3-1) | outcome (NIH3T3 [2]) | outcome (HACAT [3]) | outcome (NIH3T3 [4]) | Potency (C33A) | Potency (CAOV3) | outcome (CASKI) | Potency (Es-2) | Potency (HeLa) | Potency (Hek293T) | Potency (JEG-3) | Potency (OV90)

CC1(C)CC[C@]2(C(=O)O[C@@H]3O[C@H](CO)[C@@H](O)[C@H](O)[C@H]3O)CC[C@]3(C)C(=CCC4[C@@]5(C)CC[C@H](O[C@@H]6O[C@H](C(=O)O)[C@@H](O[C@@H]7O[C@H](CO)[C@@H](O)[C@H](O)[C@H]7O)[C@H](O)[C@H]6O[C@@H]6O[C@H](CO)[C@@H](O)[C@H](O)[C@H]6O)C(C)(C)C5CC[C@]43C)C2C1 (stereo not given in full)
inactive: max response (CRL-7250) -7.32% | max response (HEK293) -5.89% | outcome (HaCat [1]) | max response (KB-3-1) 9.55% | outcome (NIH3T3 [2]) | outcome (HACAT [3]) inactive [at 9.27 µM] | outcome (NIH3T3 [4]) inactive [at 9.27 µM] | activity change, negative = cytotoxicity (C33A) -1.12% [at 11.6 µM] | activity change, negative = cytotoxicity (CAOV3) 5.45% [at 11.6 µM] | activity change, negative = cytotoxicity (CASKI) 8.01% [at 11.6 µM] | activity change, negative = cytotoxicity (Es-2) -12.1% [at 11.6 µM] | activity change, negative = cytotoxicity (HeLa) 0.908% [at 11.6 µM] | activity change, negative = cytotoxicity (Hek293T) 0.105% [at 11.6 µM] | activity change, negative = cytotoxicity (JEG-3) 18.6% [at 11.6 µM] | activity change, negative = cytotoxicity (OV90) 4.99% [at 11.6 µM]

CC1CCC2(NC1)OC1C(O)C3C4CCC5CC(O[C@@H]6O[C@H](CO)[C@@H](O)[C@H](O)[C@H]6O[C@@H]6O[C@@H](C)[C@H](O)[C@@H](O)[C@H]6O)CCC5(C)C4CCC3(C)C1C2C (stereo not given in full)
inactive: max response (CRL-7250) -4.87% | max response (HEK293) 2.08% | outcome (HaCat [1]) | max response (KB-3-1) -0.386% | outcome (NIH3T3 [2]) | outcome (HACAT [3]) inactive [at 17.4 µM] | outcome (NIH3T3 [4]) inactive [at 17.4 µM] | Potency (C33A) | Potency (CAOV3) | outcome (CASKI) | Potency (Es-2) | Potency (HeLa) | Potency (Hek293T) | Potency (JEG-3) | Potency (OV90)

O=C(/C=C/c1ccc(O)c(O)c1)OC[C@H]1O[C@@H](OC2CCCCC2O)[C@H](O)[C@@H](O)[C@@H]1O (stereo not given in full)
inactive: outcome (CRL-7250) | max response (HEK293) -0.405% | outcome (HaCat [1]) | max response (KB-3-1) 1.68% | outcome (NIH3T3 [2]) | outcome (HACAT [3]) inactive [at 17.4 µM] | outcome (NIH3T3 [4]) inactive [at 17.4 µM] | Potency (C33A) | Potency (CAOV3) | outcome (CASKI) | Potency (Es-2) | Potency (HeLa) | Potency (Hek293T) | Potency (JEG-3) | Potency (OV90)

CCCCOc1nc(N)c2c(n1)N(Cc1cccc(CN3CCCC3)c1)CC(=O)N2
inactive: outcome (CRL-7250) | max response (HEK293) -3.01% | outcome (HaCat [1]) | max response (KB-3-1) -3.08% | outcome (NIH3T3 [2]) | outcome (HACAT [3]) | outcome (NIH3T3 [4]) | Potency (C33A) | Potency (CAOV3) | outcome (CASKI) | Potency (Es-2) | Potency (HeLa) | Potency (Hek293T) | Potency (JEG-3) | Potency (OV90)

CC1OC(O[C@@H]2[C@H](O)[C@@H](OC3OC(CO)C(O)C(O)C3O)[C@H](OC(=O)[C@]34CCC(C)(C)C[C@H]3C3=CCC5[C@@]6(C)CC[C@H](O[C@@H]7O[C@H](C(=O)O)[C@@H](O)[C@H](O[C@@H]8OC[C@@H](O)[C@H](O)[C@H]8O)[C@H]7O[C@@H]7O[C@H](CO)[C@H](O)[C@H](O)[C@H]7O)[C@@](C)(C=O)C6CC[C@@]5(C)[C@]3(C)C[C@H]4O)O[C@@H]2C)C(O)C(O)C1OC1OCC(O)C(O)C1O (stereo not given in full)
inactive: max response (CRL-7250) -3.77% | max response (HEK293) -1.1% | outcome (HaCat [1]) | outcome (KB-3-1) | outcome (NIH3T3 [2]) | outcome (HACAT [3]) inactive [at 4.96 µM] | outcome (NIH3T3 [4]) inactive [at 4.96 µM] | activity change, negative = cytotoxicity (C33A) 2.44% [at 6.55 µM] | activity change, negative = cytotoxicity (CAOV3) 8.46% [at 6.55 µM] | activity change, negative = cytotoxicity (CASKI) 4.43% [at 6.55 µM] | activity change, negative = cytotoxicity (Es-2) -4.12% [at 6.55 µM] | activity change, negative = cytotoxicity (HeLa) 23.9% [at 6.55 µM] | activity change, negative = cytotoxicity (Hek293T) 0.666% [at 6.55 µM] | activity change, negative = cytotoxicity (JEG-3) 2.9% [at 6.55 µM] | activity change, negative = cytotoxicity (OV90) -6.72% [at 6.55 µM]

COC(=O)C1=CO[C@@H](O[C@@H]2O[C@H](CO)[C@@H](O)[C@H](O)[C@H]2O)[C@@H]2[C@@H](C)[C@@H](O)C(O)[C@H]12 (stereo not given in full)
inactive: max response (CRL-7250) -0.07% | max response (HEK293) -12.7% | outcome (HaCat [1]) | outcome (KB-3-1) | outcome (NIH3T3 [2]) | outcome (HACAT [3]) inactive [at 17.4 µM] | outcome (NIH3T3 [4]) inactive [at 17.4 µM] | Potency (C33A) | Potency (CAOV3) | outcome (CASKI) | Potency (Es-2) | Potency (HeLa) | Potency (Hek293T) | Potency (JEG-3) | Potency (OV90)

COc1cc(Nc2nc3ccccc3nc2NS(=O)(=O)c2cccc(NC(=O)c3ccc(C)c(OC)c3)c2)cc(OC)c1
inactive: max response (CRL-7250) -4.07% | max response (HEK293) -14.5% | outcome (HaCat [1]) | max response (KB-3-1) -12.1% | outcome (NIH3T3 [2]) | outcome (HACAT [3]) | outcome (NIH3T3 [4]) | Potency (C33A) | Potency (CAOV3) | outcome (CASKI) | Potency (Es-2) | Potency (HeLa) | Potency (Hek293T) | Potency (JEG-3) | Potency (OV90)

COc1c(O)cc2c(c1O)C(=O)O[C@H](C)[C@H]2O
inactive: outcome (CRL-7250) | max response (HEK293) -6.03% | outcome (HaCat [1]) | max response (KB-3-1) 4.43% | outcome (NIH3T3 [2]) | outcome (HACAT [3]) | outcome (NIH3T3 [4]) | Potency (C33A) | Potency (CAOV3) | outcome (CASKI) | Potency (Es-2) | Potency (HeLa) | Potency (Hek293T) | Potency (JEG-3) | Potency (OV90)

CC1(C)CC[C@]2(C(=O)O[C@@H]3O[C@H](CO)[C@@H](O)[C@H](O)[C@H]3O)CC[C@]3(C)C(=CCC4[C@@]5(C)C[C@H](O)[C@H](O[C@@H]6O[C@H](C(=O)O)[C@@H](O)[C@H](O)[C@H]6O)[C@@](C)(CO)C5CC[C@]43C)C2C1 (stereo not given in full)
inactive: max response (CRL-7250) -4.26% | max response (HEK293) 1.87% | outcome (HaCat [1]) | max response (KB-3-1) -16.3% | outcome (NIH3T3 [2]) | outcome (HACAT [3]) inactive [at 9.27 µM] | outcome (NIH3T3 [4]) inactive [at 9.27 µM] | activity change, negative = cytotoxicity (C33A) -10.3% [at 6.55 µM] | activity change, negative = cytotoxicity (CAOV3) 19.8% [at 6.55 µM] | activity change, negative = cytotoxicity (CASKI) -13.7% [at 6.55 µM] | activity change, negative = cytotoxicity (Es-2) -1.31% [at 6.55 µM] | activity change, negative = cytotoxicity (HeLa) -7.43% [at 6.55 µM] | activity change, negative = cytotoxicity (Hek293T) -0.0375% [at 6.55 µM] | activity change, negative = cytotoxicity (JEG-3) -4.92% [at 6.55 µM] | activity change, negative = cytotoxicity (OV90) -11.4% [at 6.55 µM]

OC[C@H]1O[C@@H](OCc2ccccc2)[C@H](O[C@@H]2OC[C@@H](O)[C@H](O)[C@H]2O)[C@@H](O)[C@@H]1O
inactive: outcome (CRL-7250) | max response (HEK293) 0.407% | outcome (HaCat [1]) | outcome (KB-3-1) | outcome (NIH3T3 [2]) | outcome (HACAT [3]) inactive [at 17.4 µM] | outcome (NIH3T3 [4]) inactive [at 17.4 µM] | Potency (C33A) | Potency (CAOV3) | outcome (CASKI) | Potency (Es-2) | Potency (HeLa) | Potency (Hek293T) | Potency (JEG-3) | Potency (OV90)
